Source: the supplement of paper PMC10849652
About 8,800 targets were measured; listed, in parts, are those with a hit and a random draw of the rest. About 0.5% of all pairs of compound and target were hits. Unmarked numbers belong to inactive results.

Tests used:
Experiment in all cases: log2 fold change, soluble protein after heating vs DMSO (PISA); higher = thermal stabilisation; K562 lysate, 10 uM; active = over 0.2 and 3.5 SD of the protein, either way, in both replicates (recomputed)
[1] = compound: NCC(=O)Nc1ccc(-n2nc(C(F)(F)F)cc2-c2ccc3c(ccc4ccccc43)c2)cc1
Method in brief: (§1)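 Log-two fold change in thermal stability relative to solvent controls is reported from duplicates. For each sample, crude K562 extract from dounce-homogenised pellets in PBS pH 7.4 with 1 mM MgCl2, at 1 mg/mL protein, was treated with 10 μM compound for 30 min. Aliquots heated for 3 min across 48°C-58°C were pooled, brought to 0.5% NP-40 at 4°C and cleared at 21,000xg for 90 min. The supernatant was quantified by TMTpro 16plex LC-MS/MS with channel sums equalised.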

[2] = compound: O=C(CCCCCCC(=O)Nc1ccccc1)NO [vorinostat]
Method in brief: as §1

[3] = compound: O=C(O)c1ccc2c(c1)nc(Nc1cccc(Cl)c1)c1ccncc12 [silmitasertib]
Method in brief: as §1

[4] = compound: O=C1NC(=O)C(c2cnc3ccccn23)=C1c1cn2c3c(cc(F)cc13)CN(C(=O)N1CCCCC1)CC2
Method in brief: as §1

[5] = compound: c1cn2cc(-c3ccc4cn[nH]c4c3)nc(Nc3ccc(N4CCOCC4)cc3)c2n1 [entospletinib]
Method in brief: as §1

UniProt P28482, sequence (P28482 whole entry, looked up): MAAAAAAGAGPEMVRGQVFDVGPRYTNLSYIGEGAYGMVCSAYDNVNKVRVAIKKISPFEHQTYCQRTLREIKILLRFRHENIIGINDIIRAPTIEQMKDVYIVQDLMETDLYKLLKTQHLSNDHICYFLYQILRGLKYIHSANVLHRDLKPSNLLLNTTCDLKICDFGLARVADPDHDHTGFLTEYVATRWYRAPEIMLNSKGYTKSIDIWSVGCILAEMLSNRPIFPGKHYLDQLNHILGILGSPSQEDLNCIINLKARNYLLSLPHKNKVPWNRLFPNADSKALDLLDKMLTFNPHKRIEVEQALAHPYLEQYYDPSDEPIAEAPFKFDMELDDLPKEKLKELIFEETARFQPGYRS
UniProt Q9NZB8, sequence (Q9NZB8 whole entry, looked up): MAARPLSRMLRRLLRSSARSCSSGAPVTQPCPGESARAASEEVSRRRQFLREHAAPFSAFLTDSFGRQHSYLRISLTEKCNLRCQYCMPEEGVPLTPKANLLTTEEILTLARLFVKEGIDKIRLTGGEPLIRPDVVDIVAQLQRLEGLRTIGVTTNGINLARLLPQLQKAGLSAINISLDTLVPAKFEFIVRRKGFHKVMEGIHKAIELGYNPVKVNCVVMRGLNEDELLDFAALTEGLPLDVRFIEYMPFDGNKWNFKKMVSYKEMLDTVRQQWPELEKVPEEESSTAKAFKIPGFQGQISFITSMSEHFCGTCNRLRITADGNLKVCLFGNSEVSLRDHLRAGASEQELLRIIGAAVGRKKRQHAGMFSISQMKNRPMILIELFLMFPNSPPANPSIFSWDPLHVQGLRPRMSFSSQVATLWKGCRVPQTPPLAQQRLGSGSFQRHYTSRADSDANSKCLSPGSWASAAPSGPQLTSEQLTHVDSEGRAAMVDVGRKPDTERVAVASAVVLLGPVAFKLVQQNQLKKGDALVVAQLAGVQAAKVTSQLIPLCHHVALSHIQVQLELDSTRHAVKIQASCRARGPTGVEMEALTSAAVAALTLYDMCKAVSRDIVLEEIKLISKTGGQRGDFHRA
UniProt O14782, sequence (O14782 whole entry, looked up): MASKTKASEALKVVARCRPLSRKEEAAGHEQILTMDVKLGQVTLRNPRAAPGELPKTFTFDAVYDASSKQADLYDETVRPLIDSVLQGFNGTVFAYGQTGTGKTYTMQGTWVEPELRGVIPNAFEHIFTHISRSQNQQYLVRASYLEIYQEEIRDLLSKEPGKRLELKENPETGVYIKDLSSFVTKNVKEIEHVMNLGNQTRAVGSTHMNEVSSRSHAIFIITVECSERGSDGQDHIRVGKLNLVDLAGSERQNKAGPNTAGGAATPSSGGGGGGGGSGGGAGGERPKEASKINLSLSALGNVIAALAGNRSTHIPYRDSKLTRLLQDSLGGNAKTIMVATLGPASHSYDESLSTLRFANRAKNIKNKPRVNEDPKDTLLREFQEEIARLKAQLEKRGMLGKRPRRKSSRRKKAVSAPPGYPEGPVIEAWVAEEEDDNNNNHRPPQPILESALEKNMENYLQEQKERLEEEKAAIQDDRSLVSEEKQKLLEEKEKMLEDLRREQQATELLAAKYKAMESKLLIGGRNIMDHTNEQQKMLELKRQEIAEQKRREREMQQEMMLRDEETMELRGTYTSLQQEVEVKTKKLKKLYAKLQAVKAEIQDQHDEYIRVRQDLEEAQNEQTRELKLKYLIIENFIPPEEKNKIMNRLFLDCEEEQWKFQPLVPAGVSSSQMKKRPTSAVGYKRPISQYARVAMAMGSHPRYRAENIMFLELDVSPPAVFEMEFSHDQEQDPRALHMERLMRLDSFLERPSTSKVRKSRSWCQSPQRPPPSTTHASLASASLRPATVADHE
UniProt Q9BTT4, sequence (Q9BTT4 whole entry, looked up): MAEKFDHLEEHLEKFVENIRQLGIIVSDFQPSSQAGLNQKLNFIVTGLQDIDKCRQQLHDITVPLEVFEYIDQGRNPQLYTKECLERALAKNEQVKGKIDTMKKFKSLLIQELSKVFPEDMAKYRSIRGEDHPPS
UniProt Q12851, sequence (Q12851 whole entry, looked up): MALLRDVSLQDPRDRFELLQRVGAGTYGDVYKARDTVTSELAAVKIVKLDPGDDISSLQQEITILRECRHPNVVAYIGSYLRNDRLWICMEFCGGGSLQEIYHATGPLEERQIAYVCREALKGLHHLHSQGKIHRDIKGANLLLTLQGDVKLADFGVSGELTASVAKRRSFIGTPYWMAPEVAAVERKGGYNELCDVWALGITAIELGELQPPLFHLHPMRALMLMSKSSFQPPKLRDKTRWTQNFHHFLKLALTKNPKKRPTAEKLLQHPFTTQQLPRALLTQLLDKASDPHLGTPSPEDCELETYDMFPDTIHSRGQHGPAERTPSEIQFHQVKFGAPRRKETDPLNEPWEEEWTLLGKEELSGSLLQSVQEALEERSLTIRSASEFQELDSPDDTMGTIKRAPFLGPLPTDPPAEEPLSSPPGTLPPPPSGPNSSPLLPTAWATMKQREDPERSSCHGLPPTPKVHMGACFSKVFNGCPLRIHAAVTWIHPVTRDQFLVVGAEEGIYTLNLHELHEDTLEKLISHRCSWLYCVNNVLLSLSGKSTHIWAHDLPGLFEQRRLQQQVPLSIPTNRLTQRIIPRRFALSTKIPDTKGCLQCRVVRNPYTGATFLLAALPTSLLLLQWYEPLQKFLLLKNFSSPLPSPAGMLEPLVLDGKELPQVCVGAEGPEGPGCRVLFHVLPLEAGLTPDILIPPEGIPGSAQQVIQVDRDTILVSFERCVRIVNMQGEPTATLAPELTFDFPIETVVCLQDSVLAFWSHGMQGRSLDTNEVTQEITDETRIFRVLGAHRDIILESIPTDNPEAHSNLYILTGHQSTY
UniProt Q7Z3D4, sequence (Q7Z3D4 whole entry, looked up): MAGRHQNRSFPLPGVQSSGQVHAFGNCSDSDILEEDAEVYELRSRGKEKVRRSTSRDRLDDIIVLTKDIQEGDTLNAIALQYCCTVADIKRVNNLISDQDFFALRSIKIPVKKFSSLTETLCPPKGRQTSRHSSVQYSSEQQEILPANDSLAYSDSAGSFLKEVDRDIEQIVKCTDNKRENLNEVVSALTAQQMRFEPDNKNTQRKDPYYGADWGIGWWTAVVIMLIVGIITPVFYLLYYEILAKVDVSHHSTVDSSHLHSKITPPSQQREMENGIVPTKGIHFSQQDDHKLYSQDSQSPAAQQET
UniProt P10620, sequence (P10620 whole entry, looked up): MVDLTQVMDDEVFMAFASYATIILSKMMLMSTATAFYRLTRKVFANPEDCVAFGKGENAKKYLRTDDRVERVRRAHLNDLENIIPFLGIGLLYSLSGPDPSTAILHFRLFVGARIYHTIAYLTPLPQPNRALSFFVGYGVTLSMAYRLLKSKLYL
UniProt Q8N3R9, sequence (Q8N3R9 whole entry, looked up): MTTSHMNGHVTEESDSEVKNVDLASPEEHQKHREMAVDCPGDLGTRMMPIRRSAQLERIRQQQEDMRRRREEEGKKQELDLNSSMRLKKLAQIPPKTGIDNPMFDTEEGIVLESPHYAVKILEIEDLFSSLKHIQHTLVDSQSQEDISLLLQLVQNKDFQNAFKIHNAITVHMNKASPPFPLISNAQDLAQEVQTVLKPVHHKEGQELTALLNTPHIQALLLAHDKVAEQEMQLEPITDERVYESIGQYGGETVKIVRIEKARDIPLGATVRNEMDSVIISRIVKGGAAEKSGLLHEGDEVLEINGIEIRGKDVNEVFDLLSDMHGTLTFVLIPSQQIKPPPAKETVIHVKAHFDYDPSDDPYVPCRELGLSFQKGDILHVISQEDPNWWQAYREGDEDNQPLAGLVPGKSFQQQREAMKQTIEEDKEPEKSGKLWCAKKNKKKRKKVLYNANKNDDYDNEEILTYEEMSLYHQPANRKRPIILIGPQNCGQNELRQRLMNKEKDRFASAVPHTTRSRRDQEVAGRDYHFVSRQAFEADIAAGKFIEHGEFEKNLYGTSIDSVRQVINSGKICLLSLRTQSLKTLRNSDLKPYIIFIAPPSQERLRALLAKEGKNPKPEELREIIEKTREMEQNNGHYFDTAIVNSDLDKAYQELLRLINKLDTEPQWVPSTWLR
UniProt P45983, sequence (P45983 whole entry, looked up): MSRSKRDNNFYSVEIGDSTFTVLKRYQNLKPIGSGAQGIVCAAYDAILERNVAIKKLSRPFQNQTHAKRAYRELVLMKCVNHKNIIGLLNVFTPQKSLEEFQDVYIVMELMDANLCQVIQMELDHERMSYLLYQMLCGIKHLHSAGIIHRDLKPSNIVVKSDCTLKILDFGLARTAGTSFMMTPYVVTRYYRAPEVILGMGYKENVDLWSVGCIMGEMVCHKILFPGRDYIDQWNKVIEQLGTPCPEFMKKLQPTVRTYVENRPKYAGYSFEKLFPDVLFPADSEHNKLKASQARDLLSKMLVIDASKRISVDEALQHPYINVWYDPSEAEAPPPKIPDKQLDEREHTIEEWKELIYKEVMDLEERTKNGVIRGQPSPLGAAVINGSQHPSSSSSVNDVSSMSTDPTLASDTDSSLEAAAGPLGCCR
UniProt P53778, sequence (P53778 whole entry, looked up): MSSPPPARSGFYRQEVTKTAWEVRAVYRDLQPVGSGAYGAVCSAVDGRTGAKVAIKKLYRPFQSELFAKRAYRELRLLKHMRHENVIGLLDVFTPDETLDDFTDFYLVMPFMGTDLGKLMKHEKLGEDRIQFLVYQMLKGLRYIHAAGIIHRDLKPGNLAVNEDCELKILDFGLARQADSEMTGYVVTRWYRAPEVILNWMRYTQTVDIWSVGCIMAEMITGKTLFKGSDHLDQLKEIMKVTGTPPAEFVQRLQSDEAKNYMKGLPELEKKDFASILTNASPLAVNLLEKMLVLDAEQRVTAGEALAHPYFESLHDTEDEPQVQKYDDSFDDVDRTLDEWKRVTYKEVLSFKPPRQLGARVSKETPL
UniProt Q14657, sequence (Q14657 whole entry, looked up): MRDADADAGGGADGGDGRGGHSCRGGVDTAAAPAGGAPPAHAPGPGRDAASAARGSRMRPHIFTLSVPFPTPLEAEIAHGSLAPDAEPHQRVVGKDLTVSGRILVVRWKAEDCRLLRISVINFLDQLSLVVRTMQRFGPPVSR

| Target | log2 fold change [1] | log2 fold change [2] | log2 fold change [3] | log2 fold change [4] | log2 fold change [5] |
| --- | --- | --- | --- | --- | --- |
| KPNA4 (UniProt O00629) | 0.006 | 0.047 | 0.024 | 0.02 | 0.021 |
| MORC3 (UniProt Q14149) | 0.008 | -0.303 (active) | -0.01 | 0.005 | 0.009 |
| MRPL10 isoform 2 (UniProt Q7Z7H8) | 0.005 | 0.035 | -0.027 | -0.027 | -0.027 |
| MGAT5 (UniProt Q09328) | 0.054 | 0.139 | -0.014 | 0.013 | 0.063 |
| MPDZ (UniProt O75970) | 0.058 | -0.59 (active) | 0.066 | 0.177 | -0.111 |
| MAPK12 (UniProt P53778) | 0 | 0.181 | -0.027 | -0.067 | -0.027 |
| MACROD1 (UniProt Q9BQ69) | 0.11 | -0.363 (active) | 0.04 | 0.05 | 0.047 |
| MAPK1 (UniProt P28482) | -0.027 | 0.039 | 0.042 | -0.005 | -0.039 |
| L3HYPDH (UniProt Q96EM0) | 0.023 | -0.31 (active) | 0 | -0.02 | -0.005 |
| MGST1 (UniProt P10620) | -0.013 | 0.037 | -0.013 | 0.031 | -0.01 |
| MOCS1 isoform 8 (UniProt Q9NZB8) | -0.1 | 0.06 | -0.018 | -0.111 | -0.051 |
| MICB, A0A140T979 | 0.068 | 0.196 | -0.121 | 0.021 | 0.35 |
| MLST8 (UniProt Q9BVC4) | 0.006 | -0.357 (active) | 0.104 | 0.046 | 0.043 |
| MAP4K2 (UniProt Q12851) | 0.03 | -0.263 | 0.064 | -0.104 | 0.15 |
| MED12 isoform 2 (UniProt Q93074) | 0.003 | -0.466 (active) | -0.044 | -0.008 | -0.012 |
| MRPL28 (UniProt Q13084) | 0.002 | -0.037 | 0.022 | 0.044 | 0.129 |
| MED10 (UniProt Q9BTT4) | -0.001 | -0.04 | -0.085 | 0.021 | -0.349 (active) |
| MMS19 isoform 8 (UniProt Q96T76) | 0.057 | -0.372 (active) | 0.054 | 0.029 | 0.024 |
| MAPK8 isoform 3 (UniProt P45983) | 0.064 | -0.395 (active) | 0.007 | 0.038 | -0.039 |
| MRPL15 (UniProt Q9P015) | 0.068 | 0.137 | -0.071 | -0.02 | -0.061 |
| LIMS1 isoform 3 (UniProt P48059) | -0.022 | 0.049 | 0.013 | 0.054 | -0.016 |
| MPP5 (UniProt Q8N3R9) | 0.015 | 0.016 | -0.1 | 0 | 0.013 |
| KIF3C (UniProt O14782) | 1.17 (active) | -0.352 | 0.249 | 0.074 | 0.032 |
| LYSMD3 (UniProt Q7Z3D4) | 0.01 | 0.095 | -0.022 | -0.029 | 0.028 |
| LAGE3 (UniProt Q14657) | 0.045 | -0.085 | -0.016 | -0.041 | -0.043 |
| LARP4B (UniProt Q92615) | 0.019 | -0.306 (active) | 0.032 | -0.028 | -0.011 |
| MED14 (UniProt O60244) | -0.01 | -0.21 (active) | -0.035 | 0.002 | -0.084 |
